Assay [1] relates to Vero E6 infected with SARS-CoV-2. The experiment in a line: morphology score (similarity to uninfected cells); higher = more like uninfected cells. To be noted: 24 h.
The test system is the same in assay [2]. The assay can be described thus: SARS-CoV-2 infection rate relative to infected DMSO; higher = more infection, active = 60 or less. The conditions noted are these: 24 h.

Turning to `COc1ccc2c(Oc3ccc(NC(=O)c4c(C)n(CC(C)(C)O)n(-c5ccccc5)c4=O)nc3)ccnc2c1` (10 µM), the morphology score in assay [1] is 0.316. In addition, in assay [2], the SARS-CoV-2 infection rate was 98% (inactive).
In assay [1], `C[C@@H]1C[C@H]2[C@@H]3CCC4=CC(=O)C=C[C@]4(C)[C@@]3(F)[C@@H](O)C[C@]2(C)[C@H]1C(=O)CO` [desoximetasone] (10 µM) showed a morphology score of 0.067. Besides, the SARS-CoV-2 infection rate in assay [2] was 91% (inactive).
In assay [1], `CC1=CC(=O)c2ccccc2C1=O` [menadione] (10 µM) displayed a morphology score of 0.144. Also, the SARS-CoV-2 infection rate in assay [2] was 91% (inactive).
Take `Nc1ncnc2c1ncn2CCOCP(=O)(O)O` [adefovir] (10 µM): the morphology score in assay [1] is -0.0616. Further, in assay [2], the SARS-CoV-2 infection rate is 110% (inactive).
In assay [1], `C[C@]1(O)C[C@@H](c2nc(-c3ccc4ccc(-c5ccccc5)nc4c3)c3c(N)nccn32)C1` [linsitinib] (10 µM) yielded a morphology score of 0.275. Further, the SARS-CoV-2 infection rate in assay [2] was 88.5% (inactive).
For `C[C@@]1(CO)[C@H](O)CC[C@@]2(C)[C@H]1CC[C@H]1C[C@@H]3C[C@@]12CC[C@]3(O)CO` [aphidicolin] (0.833333 µM), the morphology score in assay [1] was -0.0875. Besides, the SARS-CoV-2 infection rate in assay [2] is 106% (inactive).
In the same order, the values of `COC(=O)c1c(C)[nH]c(C)c1C(=O)c1ccccc1Cc1ccccc1` (10 µM) are -0.254 and 118% (inactive).
Taken in the same sequence, the figures for `C/C(=C\c1ccc(C(=O)O)cc1)c1ccc2c(c1)C(C)(C)CCC2(C)C` (10 µM) were -0.0726 and 102% (inactive).
Taken in the same sequence, the figures for `CC/C(=C(/CC)c1ccc(OP(=O)(O)O)cc1)c1ccc(OP(=O)(O)O)cc1` [fosfestrol] (10 µM) were 0.11 and 96% (inactive).
As for `O[C@@H]1[C@H](O)[C@@H](CCl)O[C@H]1n1cnc2c(NC3CC4CCC3C4)ncnc21` (mixture of isomers) [5'-chloro-5'-deoxy-ENBA-(+/-)] (10 µM), the morphology score in assay [1] was determined as 0.0934. In assay [2], the SARS-CoV-2 infection rate is 104% (inactive).
Taken in the same sequence, the figures for `COc1ccc(CNC(=O)Nc2ncc([N+](=O)[O-])s2)cc1` (10 µM) were -0.141 and 106% (inactive).
Taken in the same sequence, the figures for `COc1cc(O)c2c(c1)C(=O)c1cc(C)cc(O)c1C2=O` [rheochrysidin] (10 µM) were 0.119 and 109% (inactive).
In the same order, the values of `CC(C)(C)C(=O)OCOC(=O)[C@@H]1N2C(=O)[C@@H](/N=C/N3CCCCCC3)[C@H]2SC1(C)C` [pivmecillinam] (10 µM) are -0.0287 and 99% (inactive).
For `CN1CCN(C(=O)c2nc3ccc(Cl)cc3[nH]2)CC1` (10 µM), in assay [1], the morphology score worked out at 0.119. Moreover, in assay [2], the SARS-CoV-2 infection rate is 108% (inactive).
Taken in the same sequence, the figures for `CC(=O)Oc1c(C)cc(OCC(O)CNC(C)C)c(C)c1C` (stereo not given) [metipranolol] (10 µM) were -0.0461 and 108% (inactive).
Taken in the same sequence, the figures for `O=C(CCCl)NCCc1ccccc1` [fenaclon] (10 µM) were 0.0663 and 102% (inactive).
Taken in the same sequence, the figures for `CN1CCCCC1Cn1cc(C(=O)c2cc([N+](=O)[O-])ccc2I)c2ccccc21` (stereo not given) (10 µM) were 0.612 and 72.5% (inactive).
On to `CC(C)C[C@@H](N)C(=O)N[C@H]1C(=O)N[C@@H](CC(N)=O)C(=O)N[C@H]2C(=O)N[C@H]3C(=O)N[C@H](C(=O)N[C@H](C(=O)O)c4cc(O)cc(O)c4-c4cc3ccc4O)[C@H](O)c3ccc(c(Cl)c3)Oc3cc2cc(c3O[C@@H]2O[C@H](CO)[C@@H](O)[C@H](O)[C@H]2O[C@H]2C[C@](C)(N)[C@H](O)[C@H](C)O2)Oc2ccc(cc2Cl)[C@H]1O` [norvancomycin] (10 µM), for which the morphology score in assay [1] came out at 0.00559. In assay [2], the SARS-CoV-2 infection rate was 100% (inactive).
In the same order, the values of `CC(C)(C)C1CCc2c(sc(NC(=O)c3ccco3)c2C(=O)O)C1` (stereo not given) (0.833333 µM) are 0.0992 and 106% (inactive).
In the same order, the values of `N#Cc1ccncn1` [4-pyrimidinecarbonitrile] (10 µM) are 0.0783 and 97% (inactive).
In turn, `O=C(O)CCCNC(=O)c1cccnc1` [pikamilone] (10 µM) displayed a morphology score in assay [1] of 0.0672. For the same compound, the SARS-CoV-2 infection rate in assay [2] is 100% (inactive).
Taken in the same sequence, the figures for `Cc1nnc(C[C@@H]2C=C(c3ccc(Cl)cc3)c3ccccc3-n3c(C)nnc32)o1` (0.833333 µM) were -0.106 and 108% (inactive).
In the same order, the values of `Oc1cc2c(cc1O)CN(C(=S)NCCc1ccc(Cl)cc1)CCC2` [capsazepine] (10 µM) are -0.103 and 92.5% (inactive).
As for `OC[C@@H](O)[C@@H](O)[C@@H](O)CO` [ribitol] (10 µM), the morphology score in assay [1] was 0.073. Further, the SARS-CoV-2 infection rate in assay [2] was 105% (inactive).
In the case of `CCC[C@@H]1CC(=O)N([C@@H](CC)C(N)=O)C1` [Brivaracetam] (10 µM), the morphology score in assay [1] came to 0.0266. Moreover, the SARS-CoV-2 infection rate in assay [2] is 111% (inactive).
Regarding `Cc1ccc(Nc2c(F)cccc2Cl)c(CC(=O)O)c1` [lumiracoxib] (10 µM), the morphology score in assay [1] came out at 0.182. Further, the SARS-CoV-2 infection rate in assay [2] is 109% (inactive).
In the case of `C=C1C[C@]23C[C@@]1(O)CC[C@H]2[C@@]12C=C[C@H](O)[C@@](C)(C(=O)O1)[C@H]2[C@@H]3C(=O)O` (10 µM), the morphology score in assay [1] is -0.0765. The SARS-CoV-2 infection rate in assay [2] is 109% (inactive).
In the same order, the values of `CC(C)c1nc(CN(C)C(=O)N[C@H](C(=O)N[C@@H](Cc2ccccc2)C[C@H](O)[C@H](Cc2ccccc2)NC(=O)OCc2cncs2)C(C)C)cs1` [Ritonavir] (10 µM) are 0.0318 and 95% (inactive).
Taken in the same sequence, the figures for `CCOc1cc2ncc(C#N)c(Nc3ccc(OCc4cccc(F)c4)c(Cl)c3)c2cc1NC(=O)/C=C/CN(C)C` (10 µM) were -0.202 and 99.5% (inactive).
For `COc1cccc(OC)c1C(=O)N[C@@H]1C(=O)N2[C@@H]1SC(C)(C)[C@@H]2C(=O)O` [methicillin] (10 µM), in assay [1], the morphology score was -0.0574. In assay [2], the SARS-CoV-2 infection rate is 112% (inactive).

(Values after the supplement of paper PMC13380429.)
